Experimental data taken from the supplement of paper PMC3334620.
The full ranking holds about 33,000 sequences; the median of “E-score (-0.5 to 0.5)” is about -0.035, and the highest 2% start at about 0.35. This excerpt belongs to a sample that is enriched for the highest values.

The sequences below were run against T1, Pdr3 (UniProt P33200) (assay: PBM E-score (8-mer binding enrichment) (E-score (-0.5 to 0.5)); higher = stronger / more preferred TF binding). Conditions: protein concentration: 200 nM; construct: GST-full length.
T1 sequence: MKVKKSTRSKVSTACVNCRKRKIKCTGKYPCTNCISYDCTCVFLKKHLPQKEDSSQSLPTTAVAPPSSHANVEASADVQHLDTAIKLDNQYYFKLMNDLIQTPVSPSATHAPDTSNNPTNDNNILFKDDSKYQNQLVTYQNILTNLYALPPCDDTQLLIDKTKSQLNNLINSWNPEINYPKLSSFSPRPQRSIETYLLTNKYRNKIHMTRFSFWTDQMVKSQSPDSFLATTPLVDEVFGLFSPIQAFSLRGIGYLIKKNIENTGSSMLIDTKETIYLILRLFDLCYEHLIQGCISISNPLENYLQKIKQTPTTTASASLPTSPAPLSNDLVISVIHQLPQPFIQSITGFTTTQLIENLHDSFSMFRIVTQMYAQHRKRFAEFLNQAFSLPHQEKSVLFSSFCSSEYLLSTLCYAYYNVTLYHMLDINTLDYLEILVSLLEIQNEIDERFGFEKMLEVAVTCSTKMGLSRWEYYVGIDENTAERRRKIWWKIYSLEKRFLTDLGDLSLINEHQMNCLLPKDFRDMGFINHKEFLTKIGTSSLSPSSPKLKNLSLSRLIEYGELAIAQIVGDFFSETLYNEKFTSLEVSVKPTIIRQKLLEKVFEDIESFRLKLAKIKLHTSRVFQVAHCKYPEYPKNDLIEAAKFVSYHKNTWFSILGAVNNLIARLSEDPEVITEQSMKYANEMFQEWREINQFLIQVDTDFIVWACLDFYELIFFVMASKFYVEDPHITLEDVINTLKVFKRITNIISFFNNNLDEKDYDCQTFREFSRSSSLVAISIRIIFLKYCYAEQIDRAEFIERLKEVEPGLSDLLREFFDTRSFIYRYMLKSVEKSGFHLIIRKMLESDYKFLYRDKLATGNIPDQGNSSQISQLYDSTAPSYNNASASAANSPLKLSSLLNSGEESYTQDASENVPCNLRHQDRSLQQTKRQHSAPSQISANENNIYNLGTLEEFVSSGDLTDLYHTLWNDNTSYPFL
Method: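 Universal 'all 10-mer' protein binding microarrays (Agilent AMADID 015681) probed with GST-tagged S. cerevisiae TFs (full-length or DBD) made by in vitro transcription/translation (PURExpress), about 100-200 nM. Bound TF was detected with fluorescent anti-GST. Each ungapped 8-mer (which stands for itself and its reverse complement) is scored by the PBM enrichment score (E-score), a modified Wilcoxon-Mann-Whitney statistic from -0.5 to +0.5, computed with the Universal PBM Analysis Suite. Scale: above 0.35 generally sequence-specific binding.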

| Sequence | PBM E-score |
| --- | --- |
| ATGTTCGC | -0.165 |
| ACCGCGGC | 0.399 |
| ACATCCCG | 0.415 |
| AGCCGGCA | 0.339 |
| CCAGTGCC | -0.1 |
| AAATCCGG | 0.39 |
| CCACAGCG | -0.0122 |
| AGATCGGA | 0.394 |
| ATGCGGTC | 0.21 |
| AGTATTGC | -0.0115 |
| AGTCCCGA | 0.147 |
| GGTGCACC | -0.0384 |
| ACGTGGAG | -0.132 |
| ACTTTCCC | 0.0862 |
| TACGGCAA | -0.034 |
| AGCACTTA | -0.102 |
| ACTCCCGG | 0.356 |
| ACACCCGG | 0.291 |
| ATTAGCAG | -0.0762 |
| TTGGGAAA | 0.0633 |
| AAGACTAC | -0.188 |
| AAGAGCAA | -0.123 |
| TATTTACA | -0.097 |
| CCCAGGGG | -0.115 |
| ACTCTATG | 0.0265 |

| Sequence | PBM E-score |
| --- | --- |
| CCTGGGAA | -0.0887 |
| CCCGTTCC | 0.347 |
| TCTGGCAA | 0.0125 |
| AGATCGGG | 0.0992 |
| ACGGCCGG | 0.344 |
| AGTCCGCC | 0.324 |
| GCACCGGA | 0.377 |
| GCCTGGCC | 0.00694 |
| ACTCCGAG | 0.28 |
| CACAGAAG | -0.109 |
| CGGCAGCA | 0.109 |
| GGCAGCCA | 0.0184 |
| GGACGGAA | 0.429 |
| CTACTCCA | -0.162 |
| ACGTTTTA | -0.16 |
| CCCCGAAG | 0.144 |
| ACCCAGAG | -0.132 |
| CTTTCCAA | -0.0271 |
| ACTGACCG | -0.00211 |
| CGGTCCGA | 0.378 |
| CCGGGAGC | 0.306 |
| GGGAAGTA | 0.097 |
| AAGATGAC | -0.202 |
| CCCCGACA | 0.0765 |
| AATGGAAG | 0.0364 |

| Sequence | PBM E-score |
| --- | --- |
| CAAGGAAC | 0.161 |
| CGGAACCG | 0.482 |
| CCGGATTA | 0.385 |
| CTCCGGTC | 0.328 |
| CCATACCC | 0.0565 |
| ATATCCCG | 0.357 |
| GAAGGAAA | -0.00233 |
| CCGGCCGA | 0.372 |
| CAGATAGC | -0.0206 |
| ACCGGACG | 0.311 |
| GTCTCCAC | -0.208 |
| GGTTCGGA | 0.34 |
| CTTATCCA | -0.00809 |
| ACTCCTGG | -0.134 |
| CCCGGATA | 0.34 |
| AGCGGATA | 0.3 |
| CGAGCGGC | 0.228 |
| AGTCTTAG | -0.224 |
| AACTGCGC | -0.146 |
| AGCGGATG | 0.191 |
| ATGAATAC | -0.0134 |
| GGCCGGGA | 0.39 |
| ATGCCAGC | -0.22 |
| CCGGGGCG | 0.374 |
| CGCTTCCG | 0.419 |

| Sequence | PBM E-score |
| --- | --- |
| TACCGATA | 0.0617 |
| CCACCCGG | 0.359 |
| CTACTGTA | -0.136 |
| AAGCGGTC | 0.00531 |
| TAGTCCCA | -0.187 |
| CATCCGCC | 0.345 |
| AATTCGCA | 0.255 |
| CATCTACC | 0.0434 |
| GTCATCCA | -0.0723 |
| TCTCGTAA | -0.0824 |
| AAGCGAAA | -0.0467 |
| AGCGGGCC | 0.057 |
| AGAAGGTA | -0.0743 |
| CCCGGACA | 0.362 |
| CAGATGCA | -0.278 |
| ACGCGGCC | 0.0489 |
| AACGTCAA | -0.146 |
| CAAGGGCA | -0.0651 |
| CGGAGCGA | 0.378 |
| CCAACGGG | 0.213 |
| CGCGGCAC | 0.385 |
| ACGGACCA | 0.359 |
| ACTCAGCC | -0.146 |
| TCGGCCAA | 0.12 |
| ATGCCGGA | 0.405 |

| Sequence | PBM E-score |
| --- | --- |
| AGACGGAG | 0.216 |
| GTTTTAGA | -0.0726 |
| GGGAAAAC | 0.0253 |
| AGCGGGAA | 0.232 |
| ACAACCGC | 0.202 |
| GCCGTCGA | 0.104 |
| CGGGCGTC | 0.193 |
| GGCGGATA | 0.287 |
| CACTAAGG | -0.0887 |
| AATATTCA | 0.0722 |
| GATCCGTA | 0.336 |
| TACGGACA | 0.225 |
| CAGCGGAC | 0.176 |
| AAGACAAA | -0.103 |
| CGAGCTGA | 0.143 |
| CGCCACAA | -0.0528 |
| AGGGAAAC | -0.104 |
| TCGGAGCA | 0.28 |
| ATCCAATG | -0.208 |
| AGGCAGCC | 0.0506 |
| CGCGGATC | 0.431 |
| TAGGCTAA | -0.288 |
| ATACAGCG | -0.116 |
| CCTTTAGA | -0.22 |
| CCGGAATA | 0.437 |

| Sequence | PBM E-score |
| --- | --- |
| ATGGTCCG | 0.387 |
| CCTAGAAG | -0.146 |
| CATTCCAC | 0.0732 |
| CCAGGAAA | -0.0248 |
| TAAACGAA | -0.0987 |
| CTACCGGC | -0.0343 |
| CAGGAACC | -0.124 |
| AGCCGGCT | 0.315 |
| GCGGAAGA | 0.393 |
| GGATACCA | 0.212 |
| TAAGGGTA | -0.262 |
| AAGGTCAG | -0.201 |
| CCGTACGA | 0.00505 |
| AGCCGGAC | 0.345 |
| AGGGCCCG | 0.182 |
| CTTTCCCA | 0.0901 |
| AGGCCGGC | 0.291 |
| ACGGATCC | 0.445 |
| AAGGAACG | 0.00917 |
| CAGTCGGC | 0.0494 |
| AGCCATCA | -0.0552 |
| AAGTGGAA | -0.0995 |
| GTTGTGAA | -0.142 |
| AACCCGGC | 0.289 |
| ACGATCCG | 0.368 |

| Sequence | PBM E-score |
| --- | --- |
| GCCCGGTA | 0.102 |
| CTCTCGAA | -0.197 |
| GGCGCGGA | 0.352 |
| GAGCCGGC | 0.324 |
| CCCGGACG | 0.223 |
| CGGGCCCA | 0.0442 |
| CGGGAACA | 0.358 |
| AGTGGCGC | 0.153 |
| AATTCCGT | 0.449 |
| ACGCCGCA | 0.181 |
| ACGCCTGA | -0.148 |
| CCGGTCCG | 0.414 |
| CGGTACCA | 0.0596 |
| AATCCCGG | 0.407 |
| GCGACACA | -0.0561 |
| ACTGGGCT | 0.0297 |
| TGGAAACA | -0.184 |
| AACACCCC | 0.0302 |
| CCCAAGAA | -0.0373 |
| AGGATCCA | -0.0311 |
| GTCCGGCA | 0.295 |
| CACGGAGC | 0.374 |
